Assay results as given in the supplement of paper PMC13380429.

Assays:
[1] = test system: Vero E6 infected with SARS-CoV-2; assay: morphology score (similarity to uninfected cells); higher = more like uninfected cells; settings: 24 h
[2] = test system: Vero E6 infected with SARS-CoV-2; assay: SARS-CoV-2 infection rate relative to infected DMSO; higher = more infection, active = 60 or less; settings: 24 h

With `CCCCOC(=O)c1cc2c(cn1)[nH]c1ccccc12` [beta-CCB] (10 µM) the morphology score [1] was 0.156 and the SARS-CoV-2 infection rate [2] was 94% (inactive).
With `C[C@]12C[C@H](O)[C@H]3[C@@H](CCC4=CC(=O)CC[C@@]43C)[C@@H]1CC[C@@H]2C(=O)CO` [corticosterone] (10 µM) the morphology score [1] was 0.0999 and the SARS-CoV-2 infection rate [2] was 110% (inactive).
With `COc1cc(N2CCC(N3CCN(C)CC3)CC2)ccc1Nc1ncc(Cl)c(Nc2ccccc2S(=O)(=O)C(C)C)n1` (0.833333 µM) the morphology score [1] was 0.115 and the SARS-CoV-2 infection rate [2] was 102% (inactive).
`CCC(C)SSc1ncc[nH]1` (centres undefined) (10 µM) was tested, and the morphology score [1] was -0.172 and the SARS-CoV-2 infection rate [2] was 95% (inactive).
With `CCCC[C@H]1OC(=O)c2ccccc21` [butylphthalide] (10 µM) the morphology score [1] was -0.108 and the SARS-CoV-2 infection rate [2] was 102% (inactive).
`CCCN1CCC[C@@H]2Cc3nc(N)ncc3C[C@H]21` [quinelorane] (10 µM) was tested, and the morphology score [1] was 0.13 and the SARS-CoV-2 infection rate [2] was 106% (inactive).
For `O=C1Nc2ccccc2/C1=C1/Nc2ccccc2C1=O` [indirubin] (10 µM), the morphology score [1] was 0.173 and the SARS-CoV-2 infection rate [2] was 99% (inactive).
In the case of `CN(C)CCc1ccc(O)cc1` [hordenine] (10 µM), the morphology score [1] is reported as 0.163 and the SARS-CoV-2 infection rate [2] is reported as 90.5% (inactive).
For `CCN1C(=O)CNc2ncc(-c3ccc(-c4nc[nH]n4)nc3C)nc21` (10 µM), the morphology score [1] was -0.0465 and the SARS-CoV-2 infection rate [2] was 96.5% (inactive).
For `COc1ccc2[nH]c(C(=O)c3ccccc3)cc2c1` (0.833333 µM), the morphology score [1] was -0.112 and the SARS-CoV-2 infection rate [2] was 110% (inactive).
`CN1[C@@H]2CC[C@H]1C[C@@H](OC(=O)c1cc(Cl)cc(Cl)c1)C2` [bemesetron] (10 µM) was tested, and the morphology score [1] was 0.216 and the SARS-CoV-2 infection rate [2] was 89.5% (inactive).
With `COC(=O)N1CC[C@@H]2[C@H]1CCC[C@@]2(O)C#Cc1cccc(C)c1` [mavoglurant] (10 µM) the morphology score [1] was -0.125 and the SARS-CoV-2 infection rate [2] was 112% (inactive).
For `CN(c1ccc(NC(=O)Nc2ccccc2)cc1)S(=O)(=O)c1cnn(-c2ccc(F)cc2)c1` (10 µM), the morphology score [1] was 0.268 and the SARS-CoV-2 infection rate [2] was 83.5% (inactive).
In the case of `O=C(O)/C=C/CO` [trans-4-hydroxycrotonic-acid] (10 µM), the morphology score [1] is reported as 0.0958 and the SARS-CoV-2 infection rate [2] is reported as 90.5% (inactive).
With `CCOc1cn(-c2ccc(F)cc2C)nc1C(=O)Nc1ccc(Oc2ccnc3cc(OC)c(OC)cc23)c(F)c1` (10 µM) the morphology score [1] was 0.685 and the SARS-CoV-2 infection rate [2] was 110% (inactive).
With `CC[C@H](C)[C@@H]1NC(=O)[C@H](Cc2ccc(O)cc2)NC(=O)[C@@H](N)CSSC[C@@H](C(=O)N2CCC[C@H]2C(=O)N[C@@H](CC(C)C)C(=O)NCC(N)=O)NC(=O)[C@H](CC(N)=O)NC(=O)[C@H](CCC(N)=O)NC1=O` [oxytocin] (10 µM) the morphology score [1] was -0.0591 and the SARS-CoV-2 infection rate [2] was 110% (inactive).
`O=C(Nc1nc2cccc(-c3ccc(CN4CCS(=O)(=O)CC4)cc3)n2n1)C1CC1` [filgotinib] (10 µM) was tested, and the morphology score [1] was 0.154 and the SARS-CoV-2 infection rate [2] was 97% (inactive).
For `CCCCN(CC)c1nc(C)nc2c1c(C)c(C)n2-c1c(C)cc(C)cc1C` [antalarmin] (10 µM), the morphology score [1] was 0.193 and the SARS-CoV-2 infection rate [2] was 93% (inactive).
With `Cc1c(NC(=O)c2cccnc2)c(=O)n(-c2ccccc2)n1C` [nifenazone] (10 µM) the morphology score [1] was 0.0329 and the SARS-CoV-2 infection rate [2] was 102% (inactive).
`Fc1ccccc1CNCc1ccc(-c2ccnc3[nH]ccc23)cc1` (10 µM) was tested, and the morphology score [1] was -0.0487 and the SARS-CoV-2 infection rate [2] was 116% (inactive).
In the case of `COc1cc2cc(c1Cl)N(C)C(=O)C[C@H](OC(=O)C(C)C)[C@]1(C)O[C@@H]1[C@H](C)[C@@H]1C[C@@](O)(NC(=O)O1)[C@H](OC)/C=C/C=C(\C)C2` [ansamitocin-p-3] (0.833333 µM), the morphology score [1] is reported as -0.108 and the SARS-CoV-2 infection rate [2] is reported as 114% (inactive).
For `COCc1nnc(N2CC(Oc3ccc(F)cc3Cl)C2)n1-c1ccc(OC)nc1` (10 µM), the morphology score [1] was -0.109 and the SARS-CoV-2 infection rate [2] was 106% (inactive).
In the case of `O=C1c2ccccc2S(=O)(=O)N1CCCCN1CCN(c2ncccn2)CC1` [ipsapirone] (10 µM), the morphology score [1] is reported as -0.0209 and the SARS-CoV-2 infection rate [2] is reported as 102% (inactive).
With `CCOc1ccc(/C=C2\NCCc3cc(OCC)c(OCC)cc32)cc1OCC` [drotaverine] (10 µM) the morphology score [1] was 0.156 and the SARS-CoV-2 infection rate [2] was 104% (inactive).
For `CCCCCCCCCCCCCCCCCC(=O)OC[C@@H](O)[C@H]1OC[C@H](O)[C@H]1O` [sorbitan-monostearate] (10 µM), the morphology score [1] was 0.0535 and the SARS-CoV-2 infection rate [2] was 97.5% (inactive).
With `CN(C)CCOC(=O)COc1ccc(Cl)cc1` [meclofenoxate] (10 µM) the morphology score [1] was -0.0664 and the SARS-CoV-2 infection rate [2] was 90.5% (inactive).
For `O=C(N[C@H](CO)[C@H](O)c1ccc([N+](=O)[O-])cc1)C(Cl)Cl` [chloramphenicol] (10 µM), the morphology score [1] was -0.278 and the SARS-CoV-2 infection rate [2] was 117% (inactive).
